PubChem BioAssay (NCATS)
Results filed as inconclusive are left out. A call without a number means that no potency is given here. Activity calls are given as the source filed them. Unless noted, the call rests on the fitted dose curve; in most records, active means well fitted curve in the direction sought with a large enough effect; inconclusive means small, poorly fitted or top-dose-only effect, or another doubt; inactive means no such curve, though single readings can be large; an effect the other way counts as inactive or inconclusive.

What was measured:
[1] = target: Ferritin light chain (Equus caballus) (UniProt P02791); experiment: qHTS Validation Assay for Identification of Novel General Anesthetics (AID 2323); further: series mostly up to about 77 µM
Chain of Ferritin light chain (Equus caballus) (P02791 2-175 limits assumed): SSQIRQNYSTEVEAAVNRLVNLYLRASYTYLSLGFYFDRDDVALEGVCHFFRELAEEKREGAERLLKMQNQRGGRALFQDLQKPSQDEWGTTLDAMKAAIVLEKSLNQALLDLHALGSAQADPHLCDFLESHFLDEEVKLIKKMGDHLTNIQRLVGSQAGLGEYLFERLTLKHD
Summary of the method: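 Competitive displacement of the profluorescent anesthetic 1-AMA (50% saturated, PBS) from 10 uM apoferritin, 10 min, room temperature. Activity is normalized 380/535 nm fluorescence; concentration-response fitted with a four-parameter Hill equation.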

[2] = target: ATP-dependent DNA helicase Q1 (Homo sapiens) (UniProt P46063); experiment: qHTS Validation Assay for Inhibitors of RecQ-Like Dna Helicase 1 (RECQ1) (AID 2353)
Chain of ATP-dependent DNA helicase Q1 (Homo sapiens) (P46063 whole entry, looked up): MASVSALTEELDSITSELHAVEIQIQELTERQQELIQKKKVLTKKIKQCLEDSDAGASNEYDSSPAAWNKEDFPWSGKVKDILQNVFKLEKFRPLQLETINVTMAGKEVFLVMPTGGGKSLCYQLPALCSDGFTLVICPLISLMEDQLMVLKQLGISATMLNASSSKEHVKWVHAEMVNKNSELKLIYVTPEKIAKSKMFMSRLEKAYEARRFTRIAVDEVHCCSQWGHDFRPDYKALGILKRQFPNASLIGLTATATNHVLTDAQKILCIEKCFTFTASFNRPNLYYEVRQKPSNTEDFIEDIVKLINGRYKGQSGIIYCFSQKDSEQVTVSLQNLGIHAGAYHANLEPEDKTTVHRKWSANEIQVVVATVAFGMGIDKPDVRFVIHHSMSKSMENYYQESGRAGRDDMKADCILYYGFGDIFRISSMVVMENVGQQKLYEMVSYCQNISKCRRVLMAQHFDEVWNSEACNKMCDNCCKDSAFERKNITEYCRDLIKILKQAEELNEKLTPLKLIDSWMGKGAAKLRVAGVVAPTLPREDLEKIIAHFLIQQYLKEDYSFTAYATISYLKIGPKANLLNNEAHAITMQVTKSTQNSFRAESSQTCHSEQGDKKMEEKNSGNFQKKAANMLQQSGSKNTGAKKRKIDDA
Summary of the method: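 50 nM RECQ1T1 preincubated 15 min with compound in Tris pH 8.0 buffer with MgCl2, DTT, Tween-20 and 2.5 ug/ml poly(dI-dC); started with 200 nM TAMRA/BHQ-2 forked duplex and 2 mM ATP. Unwinding read as fluorescence (525/598 nm), two reads 2 h apart.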

[3] = target: RecQ-like DNA helicase BLM (Homo sapiens) (UniProt P54132); experiment: qHTS Validation Assay for Inhibitors of Bloom's syndrome helicase (BLM) (AID 2364)
Chain of RecQ-like DNA helicase BLM (Homo sapiens) (P54132 whole entry, looked up): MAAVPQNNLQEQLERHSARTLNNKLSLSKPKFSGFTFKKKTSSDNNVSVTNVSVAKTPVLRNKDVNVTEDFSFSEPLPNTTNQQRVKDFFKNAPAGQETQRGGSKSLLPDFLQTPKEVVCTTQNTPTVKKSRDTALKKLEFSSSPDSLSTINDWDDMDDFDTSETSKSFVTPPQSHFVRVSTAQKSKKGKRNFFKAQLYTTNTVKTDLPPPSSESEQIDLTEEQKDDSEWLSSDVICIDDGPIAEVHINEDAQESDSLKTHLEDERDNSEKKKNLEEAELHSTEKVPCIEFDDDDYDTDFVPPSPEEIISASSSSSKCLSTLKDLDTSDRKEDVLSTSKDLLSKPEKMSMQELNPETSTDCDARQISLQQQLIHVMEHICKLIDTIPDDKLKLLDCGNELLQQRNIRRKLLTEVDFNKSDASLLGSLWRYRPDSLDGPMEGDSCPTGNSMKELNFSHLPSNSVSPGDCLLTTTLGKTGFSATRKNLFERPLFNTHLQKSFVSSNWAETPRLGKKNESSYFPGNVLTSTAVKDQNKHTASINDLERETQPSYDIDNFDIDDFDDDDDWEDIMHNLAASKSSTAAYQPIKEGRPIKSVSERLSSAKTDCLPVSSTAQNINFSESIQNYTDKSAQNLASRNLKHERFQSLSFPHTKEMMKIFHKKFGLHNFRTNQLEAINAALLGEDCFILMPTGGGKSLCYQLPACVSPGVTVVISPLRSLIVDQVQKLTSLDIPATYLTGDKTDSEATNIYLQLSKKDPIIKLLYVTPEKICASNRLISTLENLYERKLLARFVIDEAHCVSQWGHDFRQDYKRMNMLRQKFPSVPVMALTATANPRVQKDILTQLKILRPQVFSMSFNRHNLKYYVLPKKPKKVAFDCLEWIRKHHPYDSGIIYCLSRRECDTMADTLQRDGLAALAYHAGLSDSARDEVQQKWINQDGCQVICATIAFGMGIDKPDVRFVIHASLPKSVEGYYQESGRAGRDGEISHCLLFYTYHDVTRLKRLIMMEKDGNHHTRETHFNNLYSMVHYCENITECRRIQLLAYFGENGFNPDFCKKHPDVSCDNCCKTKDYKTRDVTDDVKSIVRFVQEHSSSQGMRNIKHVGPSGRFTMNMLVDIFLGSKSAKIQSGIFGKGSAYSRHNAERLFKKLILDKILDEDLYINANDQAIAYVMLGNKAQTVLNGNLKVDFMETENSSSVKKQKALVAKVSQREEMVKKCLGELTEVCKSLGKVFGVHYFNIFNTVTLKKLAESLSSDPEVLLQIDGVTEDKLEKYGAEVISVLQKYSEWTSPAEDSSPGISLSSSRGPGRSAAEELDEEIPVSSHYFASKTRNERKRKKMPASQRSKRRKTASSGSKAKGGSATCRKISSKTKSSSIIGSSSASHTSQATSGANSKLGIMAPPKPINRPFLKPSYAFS
Summary of the method: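 50 nM BLM preincubated 15 min at room temperature with compound in pH 8.0 Tris buffer containing 2.5 ug/ml poly(dI-dC); started with 200 nM TAMRA/BHQ-2 forked duplex and 2 mM ATP (final). Unwinding read as TAMRA fluorescence increase, two reads 2 h apart.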

[4] = Cytometric Cell-Based qHTS for Inhibitors of the mTORC1 Signaling Pathway in MEF (Tsc2-/-, p53-/-) Cells (AID 2660);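 further: percent of cells above a phospho-rpS6 to PI ratio cutoff in each well; series mostly up to about 38 µM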
Summary of the method: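 Percent of cells positive for normalized phospho-S6 staining is reported, with the cutoff set from rapamycin (7.5 nM) versus DMSO wells. Tsc2-/-, p53-/- MEFs received compound for 24 hrs.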

[5] = High Content Imaging Cell-Based qHTS for Inhibitors of the mTORC1 Signaling Pathway in MEF (Tsc2-/-, p53-/-) Cells (AID 2666);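 further: percent of cells scored positive for phospho-rpS6 Ser235/236 immunostaining by imaging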
Summary of the method: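 Phospho-rpS6 (Ser235/236) immunofluorescence, normalized and scored as % positive cells using rapamycin and DMSO controls, was read in empty-vector Tsc2-/-, p53-/- MEFs after 24 h compound exposure at 37 C; propidium iodide counted cells.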

[6] = High Content Imaging Cell-Based qHTS for Inhibitors of the mTORC1 Signaling Pathway in MEF Cells (AID 2667); further: potency means the concentration at half of the fitted maximal effect
Summary of the method: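 WT MEFs (Tsc2-/-, p53-/- re-expressing Tsc2), in DMEM + 10% FBS, were treated with compound for 24 h at 37 C. Cells were then fixed and stained for phospho-rpS6 Ser235/236 with propidium iodide as cell count. Values are % positive cells, with thresholds set against rapamycin-treated cells.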

[7] = Cytometry Cell-Based qHTS for Inhibitors of the mTORC1 Signaling Pathway in MEF cells (AID 2668);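 further: Tsc2-/- p53-/- mouse embryonic fibroblasts stably re-expressing wild-type Tsc2; percent cells positive for phospho-rpS6 Ser235/236 relative to propidium iodide stain; series mostly up to about 38 µM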
Summary of the method: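 Phospho-rpS6 (Ser235/236) immunofluorescence over PI signal, scored as % positive cells using thresholds from 7.5 nM rapamycin and DMSO wells, after 24 h compound exposure of WT-Tsc2-rescued Tsc2-/-, p53-/- MEFs. PI cell count recorded for viability.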

[8] = Validation screen for small molecules that induce DNA re-replication in MCF 10A normal breast cells (AID 463097); further: nearly all actives have a fitted effect of over 60% in size
Summary of the method: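 Read-out is Hoechst total nuclear intensity by fluorescence scanning imager, flagging increased high-DNA-content nuclei. Compounds were incubated with MCF 10A cells for 48 hr (37 C, 5% CO2) before 40 min staining.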

[9] = target: Ubiquitin carboxyl-terminal hydrolase 2 (Homo sapiens) (UniProt O75604); experiment: qHTS Validation Assay for Inhibitors of Ubiquitin-specific Protease USP2a Using CHOP2 as the Reporter (AID 463106)
Summary of the method: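 USP2 core (10 nM final) was preincubated with compound 30 min at RT in pH 8.0 Tris/CaCl2/beta-ME/CHAPS buffer. Ub-CHOP2 and reporter substrate (25 nM final each) were then added, with fluorescence (Ex 485/Em 531) read after 60 min. Data were normalized to NEM full inhibition and fitted to concentration-response curves.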

[10] = target: DNA polymerase III PolC-type (Bacillus subtilis (strain 168)) (UniProt P13267); experiment: qHTS Validation Assay for the Inhibitors of DNA Replication in Gram-Positive Bacteria (AID 485295);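 further: reconstituted holoenzyme with PolC plus beta clamp SSB and primase; PicoGreen fluorescence of double-stranded DNA made on primed circular M13 template; series mostly up to about 57 µM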
Chain of DNA polymerase III PolC-type (Bacillus subtilis (strain 168)) (P13267 whole entry, looked up): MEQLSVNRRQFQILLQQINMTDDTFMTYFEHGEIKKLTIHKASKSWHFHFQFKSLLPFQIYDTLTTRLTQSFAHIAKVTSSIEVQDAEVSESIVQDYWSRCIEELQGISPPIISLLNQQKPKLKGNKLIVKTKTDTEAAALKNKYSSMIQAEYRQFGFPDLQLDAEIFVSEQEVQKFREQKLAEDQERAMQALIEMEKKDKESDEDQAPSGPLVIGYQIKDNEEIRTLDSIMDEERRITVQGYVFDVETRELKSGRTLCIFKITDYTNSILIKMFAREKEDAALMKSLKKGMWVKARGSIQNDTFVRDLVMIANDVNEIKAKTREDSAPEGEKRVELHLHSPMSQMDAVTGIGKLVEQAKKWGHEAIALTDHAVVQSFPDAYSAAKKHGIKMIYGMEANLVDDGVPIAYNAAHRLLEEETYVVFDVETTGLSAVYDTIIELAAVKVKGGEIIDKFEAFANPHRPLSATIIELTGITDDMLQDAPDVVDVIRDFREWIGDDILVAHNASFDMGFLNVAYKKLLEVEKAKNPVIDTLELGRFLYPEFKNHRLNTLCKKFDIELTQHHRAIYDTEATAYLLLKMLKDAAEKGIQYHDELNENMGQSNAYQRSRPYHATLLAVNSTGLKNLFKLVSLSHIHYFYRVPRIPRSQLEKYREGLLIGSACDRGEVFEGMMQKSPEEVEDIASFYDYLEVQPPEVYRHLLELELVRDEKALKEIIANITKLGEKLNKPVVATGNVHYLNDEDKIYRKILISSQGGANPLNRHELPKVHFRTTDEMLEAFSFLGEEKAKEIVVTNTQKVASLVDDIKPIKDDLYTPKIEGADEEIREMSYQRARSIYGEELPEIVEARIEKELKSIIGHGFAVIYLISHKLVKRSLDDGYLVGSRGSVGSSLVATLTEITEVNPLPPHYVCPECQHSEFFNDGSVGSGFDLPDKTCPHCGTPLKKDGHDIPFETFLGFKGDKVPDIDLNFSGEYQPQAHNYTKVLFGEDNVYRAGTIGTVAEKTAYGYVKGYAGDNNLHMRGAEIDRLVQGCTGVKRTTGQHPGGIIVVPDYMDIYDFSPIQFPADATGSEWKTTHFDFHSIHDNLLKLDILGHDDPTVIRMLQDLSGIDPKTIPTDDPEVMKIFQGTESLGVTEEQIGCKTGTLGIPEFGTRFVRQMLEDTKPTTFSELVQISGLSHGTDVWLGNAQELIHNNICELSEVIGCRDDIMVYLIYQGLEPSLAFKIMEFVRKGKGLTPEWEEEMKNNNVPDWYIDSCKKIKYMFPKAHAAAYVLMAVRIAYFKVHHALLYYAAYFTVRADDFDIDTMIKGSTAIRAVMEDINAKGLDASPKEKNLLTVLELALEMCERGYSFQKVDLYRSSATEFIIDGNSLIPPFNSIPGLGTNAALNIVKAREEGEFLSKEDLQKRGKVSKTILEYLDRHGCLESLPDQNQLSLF
Summary of the method: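 Double-stranded DNA product detected by PicoGreen fluorescence after EDTA quench. Compound incubated with B. subtilis holoenzyme (PolC, beta subunit, SSB, primase) before substrate addition; primed replication of M13Gori with dNTPs and NTPs at room temperature; DMSO defines 0% inhibition.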

[11] = target: Tumor susceptibility gene 101 protein (Homo sapiens) (UniProt Q99816); experiment: qHTS Validation Assay for Iinhibitors of HIV-1 Budding by Blocking the Interaction of PTAP/TSG101 (AID 485342; calls by dose curve)
Chain of Tumor susceptibility gene 101 protein (Homo sapiens) (Q99816 whole entry, looked up, the tested form may be a part): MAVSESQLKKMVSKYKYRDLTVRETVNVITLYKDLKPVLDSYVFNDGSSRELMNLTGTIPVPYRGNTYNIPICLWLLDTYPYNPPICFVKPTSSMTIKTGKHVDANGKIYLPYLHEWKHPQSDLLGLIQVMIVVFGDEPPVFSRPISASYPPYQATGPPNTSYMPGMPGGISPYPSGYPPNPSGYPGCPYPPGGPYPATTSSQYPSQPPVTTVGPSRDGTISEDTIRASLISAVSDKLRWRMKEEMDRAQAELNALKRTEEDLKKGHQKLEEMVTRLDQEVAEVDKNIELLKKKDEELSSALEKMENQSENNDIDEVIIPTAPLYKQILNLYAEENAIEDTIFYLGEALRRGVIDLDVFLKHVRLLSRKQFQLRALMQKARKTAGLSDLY
Summary of the method: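 Fluorescence polarization of 50 nM FITC-PTAP peptide bound to 10 uM Tsg101 binding domain was read after 20 min room-temperature incubation with compounds, in 10 mM HEPES pH 7.5, 0.15 M NaCl, 0.01% Tween 20.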

[12] = qHTS Validation Assay to Find Inhibitors of Chronic Active B-Cell Receptor Signaling (AID 485345; active means well fitted curve in the direction sought with a large enough effect in the main read-out, with a control signal flat, not every such curve was filed as active)
Summary of the method: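 TMD8 ABC-DLBCL cells stably carrying doxycycline-inducible IkappaBalpha–green luciferase fusion plus unfused red luciferase; compounds 46 uM to 3 nM, 4 h at 37C with doxycycline. Corrected green/red luminescence ratio normalized to 10 uM MG-132 and basal cell wells; curves fitted.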

[13] = target: Beta-2 adrenergic receptor (Homo sapiens) (UniProt P07550); experiment: qHTS validation assay of beta-arrestin-biased ligands of beta2-adrenergic receptor (AID 485366)
Chain of Beta-2 adrenergic receptor (Homo sapiens) (P07550 whole entry, looked up): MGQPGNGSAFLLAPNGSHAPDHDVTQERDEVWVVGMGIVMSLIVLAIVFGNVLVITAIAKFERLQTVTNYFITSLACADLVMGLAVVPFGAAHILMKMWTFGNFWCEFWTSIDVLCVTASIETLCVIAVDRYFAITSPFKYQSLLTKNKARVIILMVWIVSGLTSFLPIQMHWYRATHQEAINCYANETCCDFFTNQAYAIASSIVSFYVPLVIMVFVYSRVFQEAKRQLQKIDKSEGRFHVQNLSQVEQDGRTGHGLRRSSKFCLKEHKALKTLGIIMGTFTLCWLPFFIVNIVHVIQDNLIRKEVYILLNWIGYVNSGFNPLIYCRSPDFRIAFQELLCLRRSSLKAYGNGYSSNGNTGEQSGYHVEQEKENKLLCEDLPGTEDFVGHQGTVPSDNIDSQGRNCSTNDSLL
Summary of the method: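 Luminescence from a tTA-responsive luciferase, induced when recombinant beta-arrestin is recruited to recombinant beta2-AR, served as the agonism signal. Cells were exposed to compound for 18 hr at 37 degrees C; titrations spanned up to 46 microM.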

[14] = Quantitative high throughput screen for delayed death inhibitors of the malarial parasite plastid, 96 hour incubation (AID 488745); further: nearly all actives have a fitted effect of over 70% in size; further: potency means the concentration at half of the fitted maximal effect
Summary of the method: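 Growth of reporter-bearing P. falciparum in red cells is measured after 96 h with compound, covering two erythrocytic cycles. Luminescence from the integrated luciferase serves as the growth signal.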

[15] = Quantitative high throughput screen for delayed death inhibitors of the malarial parasite plastid, 48 hour incubation (AID 488752); further: nearly all actives have a fitted effect of over 65% in size; further: potency means the concentration at half of the fitted maximal effect
Summary of the method: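 One parasite generation (48 h, 37 C, 5% CO2) of luciferase-reporter P. falciparum in erythrocytes is run with test compound; decreased luminescence indicates inhibited growth.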

[16] = target: Thioredoxin reductase 1, cytoplasmic (Rattus norvegicus) (UniProt O89049); experiment: qHTS Assay for Substrates of Mammalian Selenoprotein Thioredoxin Reductase 1 (TrxR1) (AID 488772);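 further: NADPH fluorescence in the first read after selenite addition and not the 8 min delta; series mostly up to about 57 µM; a drop in NADPH fluorescence below the no-compound background marks a TrxR1 substrate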
Summary of the method: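 Quantitative HTS in Tris-HCl buffer at pH 7.5 with EDTA and Tween-20, using rat TrxR1, 400 uM NADPH and 400 uM selenite (final). A fall in initial NADPH fluorescence relative to background marked substrate behaviour.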

[17] = target: Thioredoxin reductase 1, cytoplasmic (Rattus norvegicus) (UniProt O89049); experiment: qHTS Assay for Inhibitors of Mammalian Selenoprotein Thioredoxin Reductase 1 (TrxR1) (AID 488773); settings: Potency: inhibition;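 further: drop in NADPH fluorescence over an 8 min run after selenite addition; series mostly up to about 57 µM; nearly all actives have a fitted effect of over 40% in size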
Summary of the method: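 Steps: enzyme (90 nM) plus NADPH (400 uM final), 5 min at ~22 deg C; compound added, 15 min; selenite (400 uM final) added; fluorescence followed for 8 min. Concentration-response curves derived from the normalized delta values.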

[18] = target: Flap endonuclease 1 (Homo sapiens) (UniProt P39748); experiment: qHTS Validation Assay for the Inhibitors of Human Flap endonuclease 1 (FEN1) (AID 488816)
Summary of the method: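 Human FEN1 (10 nM) preincubated 15 min at room temperature with compounds, then flap DNA substrate added at 50 nM final. Fluorescence read at 0 and 15 min; concentration-response fitted with four-parameter Hill equation.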

[19] = qHTS Assay for Identification of Small Molecule Inducers of Hypoxia Response (AID 2120; active means well fitted curve in the direction sought with a large enough effect in the signal ratio, with a control signal flat, not every such curve was filed as active; the % refers to the signal ratio)
Summary of the method: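 Induction of beta-lactamase reporter activity was measured in CellSensor HRE-bla ME-180 cells after 17 h compound treatment at 37 degrees C, using CCF4 substrate and the 460nm/530nm emission ratio to derive AC50 values.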

[20] = target: ATP-dependent 6-phosphofructokinase (Trypanosoma brucei brucei) (UniProt O15648); experiment: qHTS Validation Assay to Find Inhibitors of T. brucei phosphofructokinase (AID 485368); settings: outcome: dose series up to 57.5 µM
Chain of ATP-dependent 6-phosphofructokinase (Trypanosoma brucei brucei) (O15648 whole entry, looked up): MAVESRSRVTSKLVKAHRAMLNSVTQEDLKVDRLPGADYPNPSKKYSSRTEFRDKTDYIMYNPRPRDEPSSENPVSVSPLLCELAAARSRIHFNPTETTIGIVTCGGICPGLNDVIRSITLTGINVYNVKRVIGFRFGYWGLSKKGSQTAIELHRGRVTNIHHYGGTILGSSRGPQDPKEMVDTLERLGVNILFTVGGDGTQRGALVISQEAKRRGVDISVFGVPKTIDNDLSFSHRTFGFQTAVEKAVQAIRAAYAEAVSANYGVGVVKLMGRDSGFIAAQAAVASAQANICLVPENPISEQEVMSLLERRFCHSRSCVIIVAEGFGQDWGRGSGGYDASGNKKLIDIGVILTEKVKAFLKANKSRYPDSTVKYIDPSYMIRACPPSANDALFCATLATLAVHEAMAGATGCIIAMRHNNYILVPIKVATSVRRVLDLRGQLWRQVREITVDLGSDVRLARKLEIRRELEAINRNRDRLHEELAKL
Summary of the method: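 Activity was normalized between 1x (1.25 nM) PFK wells as no inhibition and enzyme-free wells as full inhibition, from luminescence after ADP-Glo detection of ADP made from 0.5 mM F6P and 0.1 mM ATP over 45 min.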

SMILES	outcome [1]	Potency [2]	Potency [3]	outcome [4]	Potency [5]	Potency [6]	Potency [7]	Potency [8]	outcome [9]	Potency [10]	outcome [11]	Potency [12]	outcome [13]	Potency [14]	Potency [15]	outcome [16]	Potency [17]	Potency [18]	outcome [19]	outcome [20]
CCCCNC(=O)NS(=O)(=O)c1ccc(C)cc1	inactive	inactive	inactive	inactive	inactive	inactive	inactive	inactive	inactive	inactive	inactive	inactive	inactive	inactive	inactive	inactive	inactive	inactive		
CN=C(NC#N)NCCSCc1nc[nH]c1C	inactive	inactive	inactive		inactive	inactive	inactive	inactive		inactive	inactive	inactive	inactive	inactive	inactive	inactive	inactive	inactive	inactive	
CNC1(C)C2CCC(C2)C1(C)C (configuration not stated)	inactive	inactive	inactive	inactive	inactive	inactive	inactive	inactive	inactive	inactive	inactive	inactive	inactive	inactive	inactive	inactive		inactive		
NC(=O)N1c2ccccc2C=Cc2ccccc21	inactive	inactive	inactive	inactive	inactive	inactive		inactive	inactive	inactive	inactive	inactive	inactive	inactive	inactive		inactive	inactive	inactive	inactive
CN(C)CCCN1c2ccccc2Sc2ccccc21	inactive	inactive	inactive	inactive	inactive			inactive	inactive	inactive	inactive		inactive	inactive	inactive	inactive	inactive	inactive		
O=C1CC2(CCCC2)CC(=O)N1CCCCN1CCN(c2ncccn2)CC1	inactive	inactive	inactive	inactive	inactive	inactive		inactive	inactive	inactive	inactive	inactive	inactive	inactive	inactive	inactive	inactive	inactive		
Nc1c2c(nc3ccccc13)CCCC2O (configuration not stated)	inactive	inactive	inactive	inactive	inactive	inactive		inactive	inactive	inactive	inactive	inactive	inactive	inactive	inactive	inactive	inactive	inactive		
CNCCC(Oc1ccccc1OC)c1ccccc1 (configuration not stated)	inactive	inactive	inactive		inactive	inactive		inactive	inactive	inactive	inactive	inactive	inactive	inactive	inactive			inactive		inactive
CC(C)COCC(CN(Cc1ccccc1)c1ccccc1)N1CCCC1 (configuration not stated)	inactive	inactive	inactive	inactive	inactive	inactive	inactive	inactive	inactive	inactive	inactive	inactive	inactive	inactive	inactive			inactive		
CCC(=O)c1ccc2c(c1)N(CCCN(C)C)c1ccccc1S2	inactive	inactive	inactive	inactive	inactive	16.5 µM (active)			inactive	inactive	inactive	inactive	inactive				inactive	inactive		
CCN(CC)CCOCCOC(=O)C1(c2ccccc2)CCCC1	inactive	inactive	inactive		inactive	inactive	inactive	inactive	inactive	inactive	inactive	inactive	inactive		inactive			inactive		
COc1ccc(CCN(C)CCCC(C#N)(c2cc(OC)c(OC)c(OC)c2)C(C)C)cc1OC (configuration not stated)	inactive	inactive	inactive	inactive	inactive	inactive	inactive	inactive	inactive	inactive	inactive		inactive	11.7 µM (active)	8.28 µM (active)	inactive		inactive		inactive
CCCN(CCC)C(=O)C(CCC(=O)O)NC(=O)c1ccccc1 (configuration not stated)	inactive	inactive	inactive		inactive	inactive	inactive	inactive	inactive	inactive	inactive	inactive	inactive	inactive	inactive			inactive		inactive
O=C(CCNNC(=O)c1ccncc1)NCc1ccccc1	inactive	inactive	inactive	inactive	inactive	inactive	inactive	inactive	inactive	inactive	inactive	inactive	inactive	inactive	inactive	inactive	inactive	inactive		inactive
CN(C)C(=O)Oc1cccc([N+](C)(C)C)c1	inactive	inactive	inactive	inactive	inactive	inactive	inactive	inactive		inactive	inactive	inactive	inactive			inactive	inactive	inactive		inactive
CC1=NS(=O)(=O)c2cc(Cl)ccc2N1	inactive	inactive	inactive		inactive	inactive	inactive	inactive	inactive	inactive	inactive	inactive	inactive	inactive	inactive	inactive	inactive	inactive		
